CYP2C19 act: increases human CYP2C19 enzyme activity; 96,000 tested, under 10 active; activation factor at 5 µM; recombinant CYP2C19, luciferin-H EGE luminescence; stronger effect = higher value; 0 = fully inhibited enzyme, 1 = untreated enzyme; P33261; AID 1025;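 active = activation factor of at least 2 at 5 µM in the primary screen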;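 note: 0 = wells with 2.5 mM tranylcypromine and 1 = vehicle-only wells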
CYP2C9 activ: activators of human CYP2C9. P11712. recombinant CYP2C9, luciferin-H conversion, luminescence; stronger effect = higher value; factor 1 = untreated enzyme, 0 = blocked. activation factor at 5 µM. 96,000 tested, 1.4% active;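 active = activation factor of 2 or more for CYP2C9 at a 5 µM dose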;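 note: 0 = sulfaphenazole-blocked wells and 1 = vehicle-only wells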
Target sequence (P11712 whole entry, looked up): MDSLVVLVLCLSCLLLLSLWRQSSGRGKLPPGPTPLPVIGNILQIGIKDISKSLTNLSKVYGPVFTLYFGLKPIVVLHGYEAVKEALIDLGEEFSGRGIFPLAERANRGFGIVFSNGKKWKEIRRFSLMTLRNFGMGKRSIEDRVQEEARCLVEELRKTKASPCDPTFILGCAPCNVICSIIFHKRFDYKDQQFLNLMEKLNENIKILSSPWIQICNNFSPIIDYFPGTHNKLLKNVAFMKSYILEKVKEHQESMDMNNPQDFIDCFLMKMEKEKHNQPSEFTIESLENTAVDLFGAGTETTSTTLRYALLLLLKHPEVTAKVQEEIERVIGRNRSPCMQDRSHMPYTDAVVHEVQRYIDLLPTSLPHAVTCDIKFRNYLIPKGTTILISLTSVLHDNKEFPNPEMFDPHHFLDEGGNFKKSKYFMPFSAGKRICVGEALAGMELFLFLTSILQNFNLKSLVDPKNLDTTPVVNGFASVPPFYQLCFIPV
CYP2C19 inh: human CYP2C19 inhibition; P33261; CYP2C19 Supersomes, luciferin-H EGE luminescence, 30 min; inhibition, % at 5 µM; 96,000 tested, 21% active;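 active = CYP2C19 inhibition above a set limit at 5 µM in the primary screen, cut at about 50% in these data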;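 note: plate controls were negative control wells for no effect and 2.5 mM tranylcypromine positive control for full effect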
Measles CPE: protection of cells from measles virus. AID 841. protection (pct of control), % at 4 µM. Measles virus-infected cells, CPE protection, absorbance. 140,000 tested, 1.5% active; in the data active = protection mostly above about 24%, no sharp cut-off; inactive = mostly below about 26%
CYP2C9 inhib: inhibitors of human CYP2C9 | AID 777 | inhibition, % at 5 µM | CYP2C9 Supersomes, luciferin-H conversion, luminescence | P11712 | 96,000 tested, 20% active;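 active = blocking of liver enzyme CYP2C9 beyond about 50% at 5 µM, limit read from the data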
An asterisk follows results filed as active; x = no result shown. Shown are actives, neighbours in structure and some others; about 22% of the full set was active somewhere.

SMILES | CYP2C19 act | CYP2C9 activ | CYP2C19 inh | Measles CPE | CYP2C9 inhib
Cc1nc(C)n(CC(O)COc2ccc3cc(Br)ccc3c2)n1 (stereo not drawn) | 0.6 | 1.1 | 36 | 13 | -6
COCCSc1ccccc1C(=O)Nc1ccc2c(c1)OCCO2 | 0.9 | 0.9 | 12 | 5 | 13
O=C(CCCCn1c(=O)c2ccccc2n(Cc2ccc(Cl)cc2)c1=O)NCc1ccco1 | 0.8 | 0.7 | 18 | 16 | 30
CC(C)CC(=O)NC(c1ccccc1Cl)c1c(O)ccc2ccccc12 (stereo not drawn) | x | x | x | 2 | x
O=C(COc1ccc(Cl)cc1Cl)NCCC1=CCCCC1 | 0.9 | 0.9 | 10 | 15 | 14
Cc1ccc(N(C(=O)Cc2c[nH]c3ccccc23)C(C(=O)NC2CCCCC2)c2ccco2)cc1 (stereo not drawn) | 0.2 | 0.1 | 84* | 15 | 94*
O=C(CCn1c(=O)c2ccccc2n(CC(=O)NC2CCCC2)c1=O)NCc1ccco1 | 0.8 | 0.5 | 16 | 8 | 54*
CCC(C)(C)n1nnnc1C(c1ccc(OC)c(OC)c1)N1CCN(c2ccccc2)CC1 (stereo not drawn) | 0.3 | 0.3 | 68* | 6 | 71*
c1ccc(NCc2nnc3n2CCCCC3)cc1 | 0.7 | 1 | 34 | 2 | -1
CCOC(=O)c1ccc(C(=O)OCC)nc1 | 0.9 | 0.9 | 11 | 12 | 10
CCC(=O)N1CCCc2cc(S(=O)(=O)N3CCN(c4ccccc4F)CC3)ccc21 | 0 | 0 | 96* | 3 | 100*
CCCCOCCCNC(=O)c1ccc(NC(C)=O)cc1 | 1.1 | 0.9 | -10 | 8 | 14
CCOC(=O)C1CCCN(S(=O)(=O)c2ccc(Br)c(OC)c2)C1 (stereo not drawn) | 0.3 | 0.7 | 71* | 11 | 27
O=C(Cn1cc(SCc2ccc(Cl)cc2)c2ccccc21)N1CCOCC1 | x | x | x | 11 | x
Cn1c(SCC(=O)NCc2cccs2)nnc1-c1ccc(S(=O)(=O)N2CCCC2)cc1 | 0.6 | 0.5 | 41 | 7 | 50
CCOC(=O)c1cccc(NS(=O)(=O)c2cnc[nH]2)c1 | 0.7 | 0.3 | 26 | 13 | 74*
Cn1c(N2CCCCC2)nc2c1c(=O)n(Cc1cccc(Br)c1)c(=O)n2C | 1 | 0.9 | 2 | 6 | 5
COC(=O)c1ccc(Oc2cc(C)nc(NCc3ccccc3)n2)cc1 | 0.9 | 0.9 | 13 | 8 | 7
CC(C)Cc1nc(N2CCN(C(=O)Cc3ccccc3)CC2)c(C#N)c2c1COC(C)(C)C2 | 0.7 | 0.5 | 27 | x | 46
Cc1ccccc1NCC(=O)N/N=C/c1ccc([N+](=O)[O-])cc1 | x | x | x | 20 | x
Cc1ccc(Cn2cccc(NC(=O)c3ccco3)c2=O)cc1 | 0.3 | 0.4 | 72* | 11 | 60*
COc1ccc(Cl)cc1-n1c(C)cc(C(=O)O)c1C | 0.9 | 1 | 10 | 13 | 0
Cc1noc(C)c1COC(=O)c1cccc(S(=O)(=O)N2c3ccccc3CC2C)c1 (stereo not drawn) | 0.4 | 0.2 | 59* | 16 | 80*
CCC(CC)c1nnc(NC(=O)c2c(C)nn(Cc3ccccc3Cl)c2C)s1 | 0.8 | 0.5 | 19 | 2 | 52*
CCc1nc(SCC(=O)c2ccc(Cl)s2)c2oc3ccccc3c2n1 | 0.6 | 0.3 | 42 | 2 | 75*
SMILES | CYP2C19 act | CYP2C9 activ | CYP2C19 inh | Measles CPE | CYP2C9 inhib
COc1ccc(N(C(=O)Cn2nnc3ccccc32)C(C(=O)NCc2ccco2)c2ccc(C)o2)cc1 (stereo not drawn) | 0.3 | 0.4 | 68* | 10 | 58*
CN(C)CCCNC(=O)CCC1CCCCC1 | 1.1 | 1.2 | -14 | 8 | -17
CC(=O)c1c(N2CCCC2)[nH]c(-c2ccccc2)nc1=S | 0.5 | 0.8 | 51* | 22 | 25
O=C(CSCc1ccccc1)NCc1ccc2c(c1)OCO2 | 0.5 | 0.1 | 54* | 35 | 91*
COC(=O)c1ccc(C)c(NS(=O)(=O)c2ccc(NC(C)=O)cc2)c1 | 0.2 | 0 | 76* | 5 | 96*
CCOc1ccc(-c2nnc(SCC(=O)N3CCOCC3)o2)cc1 | 0.8 | 0.8 | 24 | 5 | 16
Cc1ccc2nc(SCc3ccc([N+](=O)[O-])cc3)[nH]c2c1 | x | x | x | 7 | x
COc1ccc(OC)c(-n2nnnc2SCC(=O)Nc2ccc(C(=O)N3CCCCC3)cc2)c1 | 0.2 | 0.3 | 78* | 17 | 67*
N#Cc1ccc(C2=NC(C(F)(F)F)(C(F)(F)F)c3c(n(Cc4ccco4)c(=O)[nH]c3=O)N2)cc1 | 0.7 | 0 | 32 | 7 | 96*
Cc1ccccc1NC(=O)NCCN1C(=O)C2C3C=CC(C3)C2C1=O (stereo not drawn) | 0.5 | 1 | 50* | 11 | 5
Cc1ccc2nc(NC(=O)C3CCCN(S(=O)(=O)c4cccnc4)C3)sc2c1 (stereo not drawn) | 1.1 | 0.9 | -14 | 2 | 13
